Rows were chosen to be rich in hits. Some 1.2% of all compounds tested hit in one or more screens of this group.
TexasRed fluor = counter-screen for TRb-SRC2 inhibitors: fluorescence interference | TRb/SRC2 Texas Red total fluorescence interference | Potency, µM (top dose mostly 106 µM), for inactives: at the top dose fluorescence change, negative = quenching | 280,000 compounds, 0.29% hits; active = well fitted curve in either direction with a large enough effect; inconclusive = small, poorly fitted or top-dose-only effect
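Human TRb ligand-binding domain at 0.6 uM with 20 nM Texas Red SRC2 peptide in Tris buffer containing 1 uM T3 and 5% DMSO, incubated with compound 5 h at ambient temperature. Total fluorescence (555/632 nm) calculated as parallel + 2 × perpendicular.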
TRb-SRC2 inh = inhibitors of human thyroid hormone receptor beta-SRC2 interaction; 280,000 compounds, 0.065% hits; Potency, µM (doses to about 106 µM), for inactives: top-dose activity change, negative = inhibition, usual class: inhibitors; AID 1469; P10828; TRbeta-SRC2 peptide binding, fluorescence polarization; receptor liganded with 1 µM T3;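 also: plate controls were bound peptide for no effect and peptide without receptor for full effect; nearly all actives have a fitted effect of over 50% in size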
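Compounds were added to 0.6 uM TRb ligand-binding domain and 20 nM Texas Red-labeled SRC2 peptide in Tris buffer containing 1 uM T3, incubated 5 hr at ambient temperature, then read by fluorescence polarization.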
KAT2A inh = inhibitors of human GCN5L2 histone acetyltransferase; Q92830; GCN5L2 HAT assay, ThioGlo1 CoA-SH fluorescence; Potency, µM (highest dose often 58.9 µM), for inactives: at the top dose activity change, negative = inhibition, most hits filed as inhibitors; 390,000 compounds, 0.21% hits; AID 504327
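GCN5L2 (20nM final) in 50mM HEPES, 0.1mM EDTA pH 7.5, 0.01% Tween-20 was preincubated 15 min at room temperature with compound, then given ThioGlo1 (50uM), H3(1-25) peptide (75uM) and acetyl-CoA (70uM); CoA-thiol fluorescence (Ex340/Em540) was read at 0 and 20 min.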
VDR inh = blocks the human vitamin D receptor; 400,000 compounds, 0.93% hits; VDR-SRC2-3 peptide fluorescence polarization, 2 h; P11473; AID 504847; Potency, µM, for inactives: max response, negative = inhibition, hits mostly inhibitors
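Reagent solutions, kept cold and dark, are dispensed first; compounds are then pinned in at 23 nl, plates briefly spun, and incubated 2 h at ambient temperature. Inhibition of VDR–SRC2-3 peptide binding is read by fluorescence polarization.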
RGS12 GoLoco inh = blocks human Gai1 binding to RGS12 GoLoco peptide, red readout; 230,000 compounds, 0.44% hits; Gai1:RGS12 GoLoco peptide FP, rhodamine, 10 min; Potency, µM (top dose mostly 61.6 µM), for the others: at the top dose activity, negative = inhibition, most hits filed as inhibitors; active = well fitted inhibition curve with a large enough effect, not every such curve was filed as active; inactive = no such curve, though single readings can be large or run the other way; also: nearly all actives have a fitted effect of over 30% in size
Target sequence (P63096 whole entry, looked up): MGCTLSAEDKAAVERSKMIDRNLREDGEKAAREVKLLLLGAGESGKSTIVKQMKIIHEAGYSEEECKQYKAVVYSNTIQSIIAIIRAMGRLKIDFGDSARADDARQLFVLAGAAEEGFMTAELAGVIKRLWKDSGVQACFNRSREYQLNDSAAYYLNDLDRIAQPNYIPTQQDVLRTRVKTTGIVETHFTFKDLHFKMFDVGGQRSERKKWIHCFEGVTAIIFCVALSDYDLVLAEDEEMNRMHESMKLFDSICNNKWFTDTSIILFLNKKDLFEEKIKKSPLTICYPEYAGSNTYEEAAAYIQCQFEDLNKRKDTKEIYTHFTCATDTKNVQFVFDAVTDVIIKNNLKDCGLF
Starred values were filed as active, the others as inactive; ? = inconclusive; . = not tested or not shown; ! = repeats disagree; [ ] = dose if it differs, or a comment. Unless noted, calls follow the shape of the dose curve; as a rule, active = well fitted curve in the direction sought with a large enough effect; inconclusive = small, poorly fitted or top-dose-only effect, or another doubt; inactive = no such curve, though single readings can be large; an effect the other way counts as inactive or inconclusive. Unless noted, % is scaled to controls: 0 for no effect and ±100 for the full control effect; potency is read from the fitted curve at half-maximal effect.

SMILES	TexasRed fluor	TRb-SRC2 inh	KAT2A inh	VDR inh	RGS12 GoLoco inh
COC(=O)[C@@]1(C)[C@H]2C(=O)N(C)C(=O)[C@H]2[C@H]2CN=C(SCc3ccccc3)N21	.	.	-6.2%	3.1%	.
C[N+]1(C)CCO[C@](O)(c2ccccc2)C1	.	.	.	.	3.1%[14.2 µM]
Nc1nc(NCc2ccc(Cl)c(Cl)c2)c2[nH]cnc2n1	.	.	.	-6.8%	.
NC(=O)C[n+]1cccc2ccccc21	-1.6%	-11.4%	-13.4%	-0.9%	11.2µM*
O=C(O)[C@@H]1[C@@H]2O[C@H]([C@@H](Br)[C@H]2Br)[C@H]1C(=O)O	.	.	.	.	-4.0%[14.2 µM]
COC(=O)c1cccc(-n2sc3ccccc3c2=O)c1	.	.	1.58µM*	?	.
CCCCC[n+]1cccc2c3ccccc3ccc21	-0.5%	8.0%	-0.7%	3.5%	15.8µM*
CC(C)Oc1cccc(-c2nnc(SCC(=O)Nc3ccc4c(c3)OCCO4)n2N)c1	-2.4%	-4.0%	25.1µM*	-13.1%	-4.8%
NN(c1ccccc1)c1ccccc1	0.1%[201 µM]	-1.7%[201 µM]	.	.	.
O=C(O)c1cccc(-n2cccc2/C=C2/NC(=O)N(c3ccc(Cl)cc3)C2=O)c1	17.8µM*[quencher]	?	8.91µM*	5.2%	-7.6%
Cc1cc(/C=C2/C(=N)N3C(=NC2=O)SN=C3S(C)(=O)=O)c(C)n1-c1ccc(F)cc1	0.0%	-4.8%	-21.7%	-3.2%	0.4%
CCCCOc1ccc(C2OC34CCCCC3C(C#N)(C#N)C2(C#N)C(=N)O4)cc1 (configuration not stated)	3.4%	-12.8%	-11.2%	?	25.1µM*
O=Cc1cc(OCc2ccccc2)ccc1[B-](F)(F)F	.	.	.	20µM*	.
O=C(O)c1cc(Cl)cc(Cc2cc(Cl)cc(C(=O)O)c2O)c1O	.	.	.	.	3.4%[14.2 µM]
CCOC(=O)Cc1csc(-n2sc3ccccc3c2=O)n1	-6.6%	-0.1%	-16.3%[0.501 µM]	15.8µM*	2.5%
Cn1cnc([N+](=O)[O-])c1S(=O)(=O)Nc1ccccc1	.	.	.	-24.2%	.
Nc1nc(NCc2ccc(F)cc2)c2[nH]cnc2n1	.	.	.	8.9%	.
Cc1ccc(S(=O)(=O)c2ccc(C)cc2)cc1	-1.7%	-8.7%	-6.2%	3.6%	-2.8%
N#CC(=C1Nc2ccccc2N1)S(=O)(=O)c1ccccc1	-1.1%	4.8%	-15.4%	50.1µM*	11.4%
CCC(Cc1c(I)cc(I)c(O)c1I)C(=O)O (configuration not stated)	-1.1%	-4.4%	22.4µM*	31.6µM*	.
NC(C(=O)O)c1cc(O)c(Cl)c(O)c1 (configuration not stated)	-4.4%	3.3%	31.6µM*	2.2%	-28.0%
O=C(O)CCC(=O)c1cccc2ccccc12	-3.4%	-8.8%	-3.9%	-1.1%	6.6%
O=C(O)c1ccc(-c2ccccc2C(F)(F)F)o1	-1.4%	-5.3%	-14.4%	15.4%	2.7%
